About 530 (0.24%) of roughly 220,000 compounds were called active. The sample as a whole holds a higher share of actives than the screen did. Entries with a potency or affinity are not part of this list. A number with no mark means an inactive call. Rule as the data show it: active = inhibition above about 13%; inconclusive = no clear call, values can overlap the other calls; inactive = below that.
Target: Bifunctional protein GlmU (Mycobacterium tuberculosis (strain ATCC 25618 / H37Rv)) (UniProt P9WMN3)
Sequence (P9WMN3 whole entry, looked up): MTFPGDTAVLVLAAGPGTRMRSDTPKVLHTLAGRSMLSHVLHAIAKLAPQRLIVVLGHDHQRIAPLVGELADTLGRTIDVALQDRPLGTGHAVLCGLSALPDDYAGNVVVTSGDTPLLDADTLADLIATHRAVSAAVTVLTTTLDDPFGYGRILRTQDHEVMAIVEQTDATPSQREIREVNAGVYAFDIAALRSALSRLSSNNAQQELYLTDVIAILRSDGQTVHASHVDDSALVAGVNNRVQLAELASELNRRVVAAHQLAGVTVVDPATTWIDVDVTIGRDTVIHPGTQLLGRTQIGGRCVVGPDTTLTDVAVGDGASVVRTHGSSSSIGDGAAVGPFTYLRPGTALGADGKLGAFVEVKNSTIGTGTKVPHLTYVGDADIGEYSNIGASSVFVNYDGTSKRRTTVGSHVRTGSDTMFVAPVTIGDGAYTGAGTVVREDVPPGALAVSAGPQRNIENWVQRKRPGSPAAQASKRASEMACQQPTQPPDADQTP
Test: inhibition of mycobacterial GlmU enzyme – biochemical, glucosamine-1-phosphate acetyltransferase (AID 1376);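 also: 0% = complete reaction with vehicle and 100% = reaction without substrate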
Conditions: M. tuberculosis GlmU acetyltransferase enzyme assay; hits give high values;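 tested at 30 µM in the primary screen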

Row | SMILES | inhibition
1 | CC(=O)Nc1ccc2nc(NS(=O)(=O)c3ccc(C)cc3)sc2c1 | 3.98%
2 | O=c1[nH]c(CSc2ncc(C(F)(F)F)cc2Cl)nc2cc(C(F)(F)F)ccc12 | -1.09%
3 | Cc1ccc(/C=C2\SC(=S)N(C(Cc3ccccc3)C(=O)O)C2=O)cc1 (stereo not drawn) | 5.14%
4 | CCS(=O)(=O)c1c([N+](=O)[O-])ncn1C | 5.34%
5 | CCCCN(CC(=O)NCc1ccc(F)cc1)C(=O)c1ccco1 | -1.73%
6 | CCNCCNc1ccc(Cl)cc1[N+](=O)[O-] | 0.23%
7 | CCC1=C(OC(=O)N(CC)CC)N2C(=O)OC(=NCC3CC3)[C@]2(C)[C@H]2C1=CC[C@H]1C(=O)N(CC)C(=O)[C@H]12 | 1.38%
8 | COc1ccc(Cl)cc1S(=O)(=O)NC1CC(C)(C)NC(C)(C)C1 | 4.3%
9 | O=C(O)c1ccc(N=Cc2c(O)n(Cc3ccc(F)cc3)c(=O)[nH]c2=O)cc1 | -1%
10 | O=C(O)/C=C/c1ccc(O)c(O)c1 | 5.24%
11 | N#C/C(=C\c1ccc(Cl)c([N+](=O)[O-])c1)c1ccccn1 | -1.14%
12 | Cc1ccc(C(=O)Nc2ccc(O)cc2C(=O)O)cc1C | 1.76%
13 | C=CCOc1ccc(Br)cc1/C=C1/SC(=Nc2ccc(C(=O)O)cc2)NC1=O | 15.9% (active)
14 | Cc1cc(C(=O)O)ccc1-c1ccc(/C=C2\NC(=O)N(Cc3ccccc3Cl)C2=O)o1 | 5.89%
15 | O=c1[nH]c(/C=C/c2cccnc2)c([N+](=O)[O-])c(=O)[nH]1 | -1.57%
16 | Cc1[nH]oc(=O)c1N=Nc1ccccc1 | 8.43%
17 | COc1ccccc1N1C(=N)S/C(=C\c2ccc(-c3ccccc3C(=O)O)o2)C1=O | 8.5%
18 | Cc1sc2nc(SCC(=O)NCCO)n(C)c(=O)c2c1C | 3.09%
19 | O=C1CN=C(c2ccc(Cl)cc2)c2oc3ccccc3c2N1 | 2.87%
20 | O=C(CNCC1CCCO1)N1CCCc2ccccc21 (stereo not drawn) | 1.14%
21 | Cn1cccc1/C=C1/C(=O)NC(=O)N(Cc2ccccc2)C1=O | -0.82%
22 | CSCC[C@H](NC(=O)OC(C)(C)C)C(=O)N/N=C/c1ccc2nccnc2c1 | -6.4%
23 | NCCN1CCN(CCN)CC1 | -1.39%
24 | C=CCN1C(=O)/C(=C/c2cccs2)C(=O)NC1=S | 4.18%

Row | SMILES | inhibition
25 | Cc1c(Cl)cc(-n2cnnn2)cc1[N+](=O)[O-] | 0.95%
26 | CCn1cnc2c1c(=O)n(CC(=O)Nc1ccc3c(c1)OC(F)(F)O3)c(=O)n2Cc1ccccc1 | -4.42%
27 | O=C(/C(=N/N=C/c1ccc(O)c(O)c1O)c1ccccc1)c1ccccc1 | 7.49%
28 | CN1CCN(C(c2cccnc2)c2ccc3cccnc3c2O)CC1 (stereo not drawn) | -1.35%
29 | COc1cc(Nc2ncnc(N)n2)cc(OC)c1OC | 3.26%
30 | COc1ccc(OC)c(NC(=O)c2ccccc2NC(=O)c2ccco2)c1 | 4.28%
31 | O=C1C(=Cc2ccco2)C(=O)c2ccccc21 | 8.37%
32 | CCC(C)(C(=O)NC1CCCCC1)N(C)C(=O)c1ccccn1 (stereo not drawn) | 14.8% (active)
33 | Cc1cccc(NC(=O)c2ccc(COc3ccc4ccccc4c3)o2)n1 | -0.95%
34 | CC(C)(C)c1ccc(S(=O)(=O)Nc2ccc(Cc3ccncc3)cc2)cc1 | 0.43%
35 | Cc1ccc(-c2nnn(CC(=O)N(Cc3ccco3)C(C(=O)NC(C)(C)C)c3ccc(C)o3)n2)o1 (stereo not drawn) | 13% (active)
36 | Cc1nn(CC(=O)Nc2sc3c(c2C#N)CCC(C(C)(C)C)C3)c(C)c1[N+](=O)[O-] (stereo not drawn) | 14.3% (active)
37 | Oc1ccc(NCc2ccccc2OCc2ccccc2F)cc1 | 1.2%
38 | Oc1c(Cl)cc(Cl)cc1C=Nc1ccc(Br)cc1 | 5.27%
39 | Cc1n[nH]c(=O)nc1N/N=C/c1ccc(O)c([N+](=O)[O-])c1 | 5.79%
40 | Cc1cccc(NC(=O)C2CCCC2)c1 | 13.7% (active)
41 | COc1ccc(C(=O)C2CCCN(C(=O)Cc3c(C)noc3C)C2)cc1OC (stereo not drawn) | -6.51%
42 | Cc1ccc(S(=O)(=O)c2c(C)cc(C)nc2Cl)c(C)c1 | 1.23%
43 | Cc1cc(NC(=O)CSC2=Nc3ccccc3C3=NC(Cc4ccccc4)C(=O)N23)n[nH]1 (stereo not drawn) | -1.18%
44 | CC1=CC(=Nc2c(C)n(C)n(-c3ccccc3)c2=O)C=C(C)C1=O | -6.33%
45 | COc1ccc(C2C(C(C)=O)=C(O)C(=O)N2c2nccs2)c(OC)c1 (stereo not drawn) | 0.3%
46 | COC(=O)CNC(=O)C1Nc2ccccc2C2C=CCC12 (stereo not drawn) | 3.22%
47 | O=C(Nc1ccc(N2CCOCC2)cc1)Nc1ccc2nc(-c3ccco3)c(-c3ccco3)nc2c1 | -3.2%
48 | COC(=O)c1ccc(/C=N/N2CCN(Cc3ccc(C)cc3C)CC2)cc1 | 0.99%

Row | SMILES | inhibition
49 | Cc1cccc(N2C(=O)C(O)=C(C(=O)c3cccs3)C2c2ccc(Cl)cc2)n1 (stereo not drawn) | 3.09%
50 | COc1ccc2ccccc2c1C1CC(=O)N2CN(C3CCCCC3)CSC2=C1C#N (stereo not drawn) | 7.17%
51 | COc1cc2c(cc1O)C(SC)=NC(C)(C)C2 | 14.9% (active)
52 | c1ccc(CCn2nnnc2C(c2cccnc2)N2CCN(c3ccccc3)CC2)cc1 (stereo not drawn) | -3.96%
53 | S=c1[nH]nc(COc2ccc(Cl)cc2)o1 | 13.3% (active)
54 | CCCSC1=N/C(=C\c2ccsc2)C(=O)S1 | -1.15%
55 | O=[N+]([O-])c1ccc2c(c1)C(N1CCOCC1)/C(=C/COc1ccc(Cl)cc1Cl)O2 (stereo not drawn) | -0.92%
56 | Cc1cc(C)nc(Sc2ccc(/C=C(\C#N)C(N)=O)o2)n1 | 3.14%
57 | CCOC(=O)c1cnc(-n2nc(C)cc2C)nc1Oc1ccc(C(=O)OC)cc1 | -2.28%
58 | COc1ccc(-c2c3c(=O)n(C)c(=O)n(C)c3cn2-c2ccccc2)cc1 | -0.39%
59 | O=C(NNC(=S)NC(=O)c1cccnc1)c1ccc(F)cc1 | 13.5% (active)
60 | Cc1csc(OCc2ccc(C#N)cc2)n1 | 4.28%
61 | COc1cc([N+](=O)[O-])ccc1NC(=O)Cc1ccc(F)cc1 | 4.76%
62 | O=C1/C(=C\c2ccc(Br)o2)Cc2ccccc21 | 8.39%
63 | COc1nc(-c2ccccc2)ccc1-c1noc(-c2cccs2)n1 | -3.99%
64 | O=c1/c(=C\c2ccc(O)cc2)sc2n1C(c1ccccc1)C(c1ccccc1)=NN=2 (stereo not drawn) | 15.3% (active)
65 | O=C(/C=C/c1ccco1)Nc1ccccc1C(=O)Nc1cccc(C(=O)O)c1 | 3.1%
66 | c1ccc(CSc2ccc(-c3cccnc3)nn2)cc1 | -0.08%
67 | Cc1ccc(N=c2ssnc2Cl)cc1 | 17.6%
68 | CCC(C)(C(=O)NC1CCCCC1)N(C(=O)c1ccccn1)c1ccccc1 (stereo not drawn) | 2.61%
69 | CCc1cccc(NC(=O)CCS(=O)(=O)c2cccc3nonc23)c1 | 0.23%
70 | COc1cccc(/C=N/N2C(=O)CSC2=S)c1O | 5.18%
71 | Cc1cccc(OCCNC(=O)c2ncn[nH]2)c1 | 1.93%
72 | O=C(Cn1ccc([N+](=O)[O-])n1)N1CCCCCC1 | -1.9%

Row | SMILES | inhibition
73 | Cn1c(O)c(C=NC2CC(C)(C)NC(C)(C)C2)c(=O)n(C)c1=O | 1.39%
74 | CC(Cc1ccsc1)NC(=O)CCc1nnc(COc2ccccc2)o1 (stereo not drawn) | -0.64%
75 | Cc1cccc(CSc2nnc(-c3ccccn3)n2N)c1 | 1.5%
76 | COC(=O)c1ccc2c(=O)sc(N3CCC(C(N)=O)CC3)nc2c1 | -0.93%
77 | Cc1oc2c(O)c(O)ccc2c(=O)c1-c1cnn(-c2ccccc2)c1 | 15% (active)
78 | Cc1cc(C)n(-c2ccc(C(=O)OCC(=O)Nc3ccc(S(=O)(=O)N4CCOCC4)cc3)cc2)n1 | 12.8% (active)
79 | Cc1cc([N+](=O)[O-])nn1CCCC(=O)Nc1c(C)n(C)n(-c2ccccc2)c1=O | -7.37%
80 | O=C1c2cccc(Sc3ccccc3)c2C(=O)c2c(Sc3ccccc3)cccc21 | 14.2% (active)
81 | COC(=O)c1ccccc1NC(=O)CSc1nnc(-c2cccnc2)n1C | 3.07%
82 | Cc1ccc(C(=O)O)cc1-c1ccc(/C=C2\SC(=O)N(CC(=O)Nc3ccccc3)C2=O)o1 | 6.53%
83 | O=C(Cn1nc(-c2ccccc2)ccc1=O)N1CCC2(CC1)OCCO2 | -1.66%
84 | N#Cc1c(-n2cccc2)cccc1-n1cccc1 | 9.31%
85 | Cc1ccc(N/C=C/C(=O)c2cccs2)cc1C | -3.05%
86 | O=C(CN1CCN(Cc2ccccc2Cl)CC1)N/N=C/c1ccco1 | 2.34%
87 | COc1cc2c(cc1NC(=O)Cn1cnc3c1c(=O)n(C)c(=O)n3C)oc1ccccc12 | 9.92%
88 | O=C(NCCc1ccccn1)c1cccc(S(=O)(=O)N2CCc3ccccc32)c1 | 2.85%
89 | CCOC(=O)N1CCN(CC(=O)N2c3ccccc3CCc3ccccc32)CC1 | -2.37%
90 | CN(C)/C=C/C(=O)C(Cl)(Cl)Cl | -0.97%
91 | O=C(CN1C(=O)NC2(CCCC2)C1=O)Nc1cccc(-c2nnc3n2CCCCC3)c1 | -0.57%
92 | CN(c1ccccc1)S(=O)(=O)c1ccc(NC(=S)NC(=O)c2ccccc2)cc1 | 0.7%
93 | Cc1cccc(-c2nc3c(c(SCC(=O)N(C)C)n2)CCCC3)c1 | -3.93%

Reference: PubChem BioAssay AID1376 (SRMLSC, 2008)
